The full list was thinned out, with hits kept by preference.
RMI FANCM FP: inhibitors of human RMI core complex binding to FANCM MM2; FP signal (polarization) at 33 µM; Fluorescence polarization, RMI core complex with F-MM2 peptide; active compounds read low; AID 1159607; actives 0.58% (n = 70,000); in the data active = FP signal below about 40
* marks the source's active call; other numbers are inactive results; ! = not active in a repeat.

SMILES	RMI FANCM FP
Cc1ccsc1C=C1C(=O)OC(C)(C)OC1=O	59
O=C(Nc1ccc(SCC(=O)N2CCCC2)nn1)C1c2ccccc2Oc2ccccc21	50
CC(Oc1ccc2c(c1)OCO2)C(=O)NCCOc1ccc(F)cc1 (configuration not stated)	60
N#C/C(=N/Nc1ccccc1Cl)S(=O)(=O)c1ccc(Cl)cc1	44
COc1ccc2[nH]c(C(=O)NC3CCN(Cc4ccccc4)CC3)cc2c1	56
O=[N+]([O-])c1ccc(S(=O)(=O)c2ccccc2)cc1O	62
CC(=O)OCC(=O)[C@@]1(O)CCC2C3CCC4=CC(=O)CC[C@]4(C)C3C(=O)C[C@@]21C (some centres not stated)	64
COc1ccc(S(=O)(=O)C(CNC(=O)c2cc3ccccc3oc2=O)c2cccs2)cc1 (configuration not stated)	63
Nc1nc2ncc(=O)[nH]c2c(=O)[nH]1	26*
Cc1cc(/C=N/NC(N)=S)c2c(C)ccc(C(C)C)cc1-2	49
Cc1ccc(-n2ncc3c(=O)[nH]c(C4CC4)nc32)cc1	77
O=C(Cc1ccc(F)cc1)Nc1nnc(-c2cccs2)o1	53
Cc1ccc(-c2nn(-c3ccccc3)cc2/C=C2\SC(=S)NC2=O)cc1F	74
CCOc1ccc(CC(=O)Nc2nc3c(s2)COc2ccccc2-3)cc1	87
C[C@@H]1OC(O[C@H]2C(O[C@H]3CC[C@@]4(C)C(CC[C@]5(C)C4CC=C4C6CC(C)(C)CC[C@]6(C(=O)O)CC[C@]45C)[C@]3(C)CO)OC[C@H](O)[C@@H]2O)[C@H](O)[C@H](O)[C@H]1O (some centres not stated)	56
COc1ccc(C(=O)NCCOc2ccc3nnc(-c4ccc(F)cc4)n3n2)cc1OC	70
CC12CCC(O)CC1=CCC1C2CCC2(C)/C(=N\N=C/c3ccc([N+](=O)[O-])s3)CCC12 (configuration not stated)	57
CC1(C)CC(=O)c2c(nc3sc(C(=O)NCC4CCCO4)c(N)c3c2-c2ccccc2)C1 (configuration not stated)	53
CCCN1CCCc2cc(CCNS(=O)(=O)c3cccc(F)c3)ccc21	17*
CN1CCCN(C(c2ccccc2)c2ccc(Cl)cc2)CC1 (configuration not stated)	-4*
Cc1ccc(C)c(CN2C(c3ccccc3Cl)Nc3ccccc3S2(=O)=O)c1 (configuration not stated)	72
Cc1cc(NS(=O)(=O)c2ccc(NC(=O)c3cc(Cl)ccc3[N+](=O)[O-])cc2)no1	53
COC(=O)Cn1c(=NC(=O)c2ccc(N3C(=O)CCC3=O)cc2)sc2cc(S(N)(=O)=O)ccc21	61
Nc1ncncc1-c1ccc(Cl)cc1	49
CNN1C(=O)c2cccc3cccc(c23)C1=O	55
SMILES	RMI FANCM FP
Cc1ccccc1-c1ccc(N2CCN(C(=O)NC3CCCCC3)CC2)nn1	71
CC(C)C(=O)Nc1ccc2c(c1)N(S(C)(=O)=O)CCC2	57
Cc1ccc(C(=O)Cn2cnc(-c3ccc(F)cc3)cc2=O)c(C)c1	61
CC(C)(C)C(=O)Nc1ccc(C(=O)NCCNS(=O)(=O)c2cccs2)cc1	62
CCCN1CCCc2cc(CCNC(=O)C3CCCCC3)ccc21	69
Cc1ccc(NC(=O)NCCS(=O)(=O)c2c(C)n(Cc3ccccc3)c3ccccc23)cc1C	31*
Cc1ccc(Cl)cc1N1C(=O)c2cccnc2C1=O	59
S=c1[nH]nc(CN2c3ccccc3Sc3ccccc32)n1-c1ccccc1	65
COc1ccc(C(c2c(C)[nH]c3ccccc23)c2c(C)[nH]c3ccccc23)c(OC)c1	16*
O=C(CNC(=O)CSc1nc2ccccc2s1)NCc1ccccc1	62
COc1ccc(CC(=O)Nc2cc(-c3ccco3)nn2-c2nc(C)c(C)c(=O)[nH]2)cc1OC	33*
Cc1ccc(-c2nc3c(c(SCC(=O)Nc4cccc(C(=O)O)c4)n2)Cc2ccccc2O3)cc1	53
COc1ccc(NC(=O)CO)cc1	68
Cc1cc(C(=O)N2CCN(C3c4ccccc4-c4ccccc43)CC2)c(C)o1	47
CCCS(=O)(=O)C/C(N)=N\OS(=O)(=O)c1ccc(F)cc1F	53
CN1CCCc2cc(CCNC(=O)c3ccccc3Cl)ccc21	61
COc1ccccc1-c1nnc(Nc2nc3ccc(F)cc3s2)o1	29*
Cc1cccc(Oc2nc3ccccn3c(=O)c2/C=C(\C#N)c2nc3ccccc3s2)c1	0*
Nc1cc2c3c(c1)CCC(=O)N3CCC2	21*
Cc1ccc2oc(C(=O)O)cc(=O)c2c1	59
O=C(COc1ccc(Cl)cc1)NCCn1nc(-c2ccc(F)cc2)ccc1=O	53
CCCN1CCCc2cc(CCNC(=O)c3ccccc3OCC)ccc21	23*
N#CC1=C(N)OC(c2ccco2)=C(C#N)C1c1ccco1 (configuration not stated)	56
Cc1ccc(S(=O)(=O)Nc2ccc3c(c2)CN(C(=O)C(C)C)CC3)c(C)c1	72
C/C(=N/N=C1\NC(=O)C(CC(=O)O)S1)c1ccccc1Cl (configuration not stated)	55
SMILES	RMI FANCM FP
Cc1c(O)ccc2c(CN3CCC4(CC3)OCCO4)cc(=O)oc12	25*
COc1ccc(-c2c3c(nc4sc(C(=O)Nc5ccc(F)cc5)c(N)c24)CC(C)(C)CC3=O)cc1	70
CCOc1cccc(NC(=O)c2ccc(Br)cc2F)c1	51
CCN1C(=O)/C(=C/c2c(C)c(C#N)c(=O)n(C)c2N2CCN(c3ccc(F)cc3)CC2)SC1=S	15*
CCOCC(=O)Nc1ccc2c(c1)OCC(C)(C)C(=O)N2CC	67
Cc1cccc(C(=O)O)c1O	60
N=C(N)c1ccc(OCCCCCOc2ccc(C(=N)N)cc2)cc1	-2*!
c1ccc2c(c1)Nc1nc3ccccc3nc1N2	-3*

Screening results as filed in PubChem.
